What all share (experiment): DAPPL (digital affinity profiling via proximity ligation, sequencing); 10 mM Tris-HCl pH 7.5, 50 mM NaCl, 1 mM DTT, 4% glycerol, room temperature, 30 min; GST-TFs on glutathione beads, 16-mer random dsDNA library, 0.1% formaldehyde crosslink after washing; high values mean tight binding
One experiment has as its target T1, FEV (Homo sapiens, UniProt Q99581 1-238).
T1 sequence: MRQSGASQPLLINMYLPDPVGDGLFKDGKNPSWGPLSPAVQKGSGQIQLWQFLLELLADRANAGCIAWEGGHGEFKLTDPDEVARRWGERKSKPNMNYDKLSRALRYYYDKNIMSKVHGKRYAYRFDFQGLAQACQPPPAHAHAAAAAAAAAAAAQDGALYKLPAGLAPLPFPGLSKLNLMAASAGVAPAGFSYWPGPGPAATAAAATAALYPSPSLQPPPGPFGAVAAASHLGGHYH
The following applies: protein: recombinant; tags: N-terminal GST; dsDNA, one strand shown. The method in brief: (§1)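 Binding signal is given per hexamer as its read frequency for a factor divided by its frequency in the tag-only sample. GST-fused human transcription factors were expressed in yeast, captured on glutathione beads, barcoded with DNA and pooled with that sample, then incubated with 200 nmole of a 16-mer random double-stranded DNA library in Tris/NaCl/DTT/glycerol buffer for 30 min at room temperature. The pools were then washed, crosslinked, proximity-ligated, amplified by PCR and sequenced on an Illumina NextSeq500.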

A further experiment addresses ETV5 (Homo sapiens, UniProt P41161 1-510). To be noted: protein: recombinant; tags: N-terminal GST; dsDNA, one strand shown. The method in brief:
as §1

The target of a further experiment is HSF1 (Homo sapiens, UniProt Q00613 1-529). The following applies: protein: recombinant; tags: N-terminal GST; chain copies: 3; dsDNA, one strand shown. The method in brief: as §1
Chain of HSF1 (Q00613 whole entry): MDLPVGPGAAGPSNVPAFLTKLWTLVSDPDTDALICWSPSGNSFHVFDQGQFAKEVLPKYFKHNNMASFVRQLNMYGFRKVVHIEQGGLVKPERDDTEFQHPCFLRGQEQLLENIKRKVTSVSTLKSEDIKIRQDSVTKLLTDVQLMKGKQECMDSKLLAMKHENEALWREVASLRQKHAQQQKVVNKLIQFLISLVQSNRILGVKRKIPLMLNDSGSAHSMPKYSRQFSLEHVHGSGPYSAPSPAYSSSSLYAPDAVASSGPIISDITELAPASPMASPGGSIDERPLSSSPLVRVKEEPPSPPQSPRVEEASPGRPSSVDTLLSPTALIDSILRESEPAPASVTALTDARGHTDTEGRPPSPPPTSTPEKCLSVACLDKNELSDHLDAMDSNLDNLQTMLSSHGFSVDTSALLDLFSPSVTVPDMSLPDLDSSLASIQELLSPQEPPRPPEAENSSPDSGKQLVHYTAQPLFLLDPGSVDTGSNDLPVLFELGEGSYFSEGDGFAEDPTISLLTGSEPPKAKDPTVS
For the next experiment, the target named is T2, SPIC (Homo sapiens, UniProt Q8N5J4 1-248).
T2 sequence: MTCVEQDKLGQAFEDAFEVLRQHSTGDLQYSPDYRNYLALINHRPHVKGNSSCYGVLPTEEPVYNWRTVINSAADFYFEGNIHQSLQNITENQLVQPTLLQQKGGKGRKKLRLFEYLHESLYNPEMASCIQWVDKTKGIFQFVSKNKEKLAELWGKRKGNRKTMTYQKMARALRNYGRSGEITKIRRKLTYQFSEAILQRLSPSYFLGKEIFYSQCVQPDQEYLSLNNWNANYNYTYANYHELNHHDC
To be noted: protein: recombinant; tags: N-terminal GST; dsDNA, one strand shown. The method in brief: as §1

The target in another experiment is ELF4 (Homo sapiens, UniProt Q99607 1-663). The following applies: protein: recombinant; tags: N-terminal GST; dsDNA, one strand shown. Put shortly:
as §1

For the next experiment, the target named is T3, ELK4 (Homo sapiens, UniProt P28324-2 1-405).
T3 sequence: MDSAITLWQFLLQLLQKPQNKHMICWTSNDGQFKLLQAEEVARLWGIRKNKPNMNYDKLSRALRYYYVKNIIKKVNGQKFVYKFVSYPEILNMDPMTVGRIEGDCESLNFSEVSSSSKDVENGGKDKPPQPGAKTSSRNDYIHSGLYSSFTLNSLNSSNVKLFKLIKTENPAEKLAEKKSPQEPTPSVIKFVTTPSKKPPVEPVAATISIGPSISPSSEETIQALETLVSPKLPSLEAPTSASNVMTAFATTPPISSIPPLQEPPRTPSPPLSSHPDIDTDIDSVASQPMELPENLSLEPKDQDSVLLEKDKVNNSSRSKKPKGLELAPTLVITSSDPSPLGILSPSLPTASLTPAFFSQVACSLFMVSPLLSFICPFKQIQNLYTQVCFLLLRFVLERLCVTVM
To be noted: protein: recombinant; tags: N-terminal GST; dsDNA, one strand shown. The method in brief:
as §1

The target of a further experiment is T4, ETV2 (Homo sapiens, UniProt O00321 1-342).
T4 sequence: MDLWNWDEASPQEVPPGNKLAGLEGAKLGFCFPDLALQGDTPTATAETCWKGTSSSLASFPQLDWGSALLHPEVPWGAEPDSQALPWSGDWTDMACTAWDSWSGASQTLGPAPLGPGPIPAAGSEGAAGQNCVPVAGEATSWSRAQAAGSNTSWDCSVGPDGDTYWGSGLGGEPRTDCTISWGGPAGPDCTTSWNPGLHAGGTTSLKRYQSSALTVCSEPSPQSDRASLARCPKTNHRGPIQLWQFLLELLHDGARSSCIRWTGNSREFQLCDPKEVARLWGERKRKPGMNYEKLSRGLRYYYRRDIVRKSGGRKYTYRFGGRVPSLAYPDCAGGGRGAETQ
To be noted: protein: recombinant; tags: N-terminal GST; dsDNA, one strand shown. Put shortly: as §1

Another experiment concerns the target T5, ELF3 (Homo sapiens, UniProt P78545 1-371).
T5 sequence: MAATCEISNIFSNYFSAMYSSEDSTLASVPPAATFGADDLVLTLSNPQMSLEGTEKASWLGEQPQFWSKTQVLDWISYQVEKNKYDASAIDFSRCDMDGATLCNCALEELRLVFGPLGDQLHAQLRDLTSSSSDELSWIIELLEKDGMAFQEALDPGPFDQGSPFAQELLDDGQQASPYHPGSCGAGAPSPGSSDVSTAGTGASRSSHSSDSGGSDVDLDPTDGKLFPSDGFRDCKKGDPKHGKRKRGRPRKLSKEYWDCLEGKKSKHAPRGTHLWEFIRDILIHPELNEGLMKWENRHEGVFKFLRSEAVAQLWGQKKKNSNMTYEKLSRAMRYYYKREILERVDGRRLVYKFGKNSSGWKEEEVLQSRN
The following applies: protein: recombinant; tags: N-terminal GST; dsDNA, one strand shown. The method in brief:
as §1

Another experiment concerns the target CRX (Homo sapiens, UniProt O43186 1-299). To be noted: protein: recombinant; tags: N-terminal GST; dsDNA, one strand shown. Put shortly: as §1
The next experiment deals with ETV1 (Homo sapiens, UniProt P50549 1-477). To be noted: protein: recombinant; tags: N-terminal GST; dsDNA, one strand shown. Put shortly: as §1
Chain of ETV1 (P50549 whole entry): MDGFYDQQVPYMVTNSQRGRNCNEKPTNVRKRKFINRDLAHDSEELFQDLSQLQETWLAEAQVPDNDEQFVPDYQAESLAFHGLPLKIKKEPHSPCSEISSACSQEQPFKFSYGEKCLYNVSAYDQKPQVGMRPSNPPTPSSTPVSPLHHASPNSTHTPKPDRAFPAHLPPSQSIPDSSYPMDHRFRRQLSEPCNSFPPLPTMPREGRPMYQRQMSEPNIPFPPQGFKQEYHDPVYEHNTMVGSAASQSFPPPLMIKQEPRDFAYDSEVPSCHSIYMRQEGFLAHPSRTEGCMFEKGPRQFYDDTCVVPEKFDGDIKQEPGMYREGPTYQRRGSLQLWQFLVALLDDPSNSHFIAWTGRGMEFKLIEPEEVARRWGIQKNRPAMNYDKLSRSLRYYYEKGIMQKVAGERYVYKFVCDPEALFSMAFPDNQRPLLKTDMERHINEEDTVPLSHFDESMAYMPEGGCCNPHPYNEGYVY
The target of a further experiment is T6, ERF (Homo sapiens, UniProt P50548 1-548).
T6 sequence: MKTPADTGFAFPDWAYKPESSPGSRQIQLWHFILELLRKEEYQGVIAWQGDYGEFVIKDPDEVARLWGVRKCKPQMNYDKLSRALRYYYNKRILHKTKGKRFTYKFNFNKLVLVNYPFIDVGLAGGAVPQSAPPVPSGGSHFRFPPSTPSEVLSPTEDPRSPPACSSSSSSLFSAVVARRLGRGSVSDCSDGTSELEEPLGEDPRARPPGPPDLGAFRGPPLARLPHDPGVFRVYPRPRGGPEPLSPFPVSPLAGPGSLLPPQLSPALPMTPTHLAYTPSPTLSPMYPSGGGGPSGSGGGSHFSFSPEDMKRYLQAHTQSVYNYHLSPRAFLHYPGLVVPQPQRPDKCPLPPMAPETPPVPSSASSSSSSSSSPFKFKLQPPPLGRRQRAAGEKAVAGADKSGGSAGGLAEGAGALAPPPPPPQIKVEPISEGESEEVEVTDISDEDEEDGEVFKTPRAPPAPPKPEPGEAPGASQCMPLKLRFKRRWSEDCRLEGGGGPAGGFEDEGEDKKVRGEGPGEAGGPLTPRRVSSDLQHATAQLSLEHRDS
To be noted: protein: recombinant; tags: N-terminal GST; dsDNA, one strand shown. Put shortly: as §1

For a further experiment, the target named is T7, ETV3L (Homo sapiens, UniProt Q6ZN32 1-361).
T7 sequence: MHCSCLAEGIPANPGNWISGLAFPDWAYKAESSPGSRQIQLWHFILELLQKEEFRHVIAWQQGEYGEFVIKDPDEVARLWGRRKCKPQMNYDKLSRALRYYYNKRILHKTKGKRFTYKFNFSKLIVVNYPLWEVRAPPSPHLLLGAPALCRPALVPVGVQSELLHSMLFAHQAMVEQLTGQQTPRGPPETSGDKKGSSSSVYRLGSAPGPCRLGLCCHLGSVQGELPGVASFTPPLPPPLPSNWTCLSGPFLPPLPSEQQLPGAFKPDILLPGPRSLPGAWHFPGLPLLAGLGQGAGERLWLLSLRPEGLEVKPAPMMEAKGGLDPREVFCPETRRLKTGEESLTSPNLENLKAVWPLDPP
The following applies: protein: recombinant; tags: N-terminal GST; dsDNA, one strand shown. Put shortly: as §1

Another experiment deals with T8, ETS2 (Homo sapiens, UniProt P15036 1-469).
T8 sequence: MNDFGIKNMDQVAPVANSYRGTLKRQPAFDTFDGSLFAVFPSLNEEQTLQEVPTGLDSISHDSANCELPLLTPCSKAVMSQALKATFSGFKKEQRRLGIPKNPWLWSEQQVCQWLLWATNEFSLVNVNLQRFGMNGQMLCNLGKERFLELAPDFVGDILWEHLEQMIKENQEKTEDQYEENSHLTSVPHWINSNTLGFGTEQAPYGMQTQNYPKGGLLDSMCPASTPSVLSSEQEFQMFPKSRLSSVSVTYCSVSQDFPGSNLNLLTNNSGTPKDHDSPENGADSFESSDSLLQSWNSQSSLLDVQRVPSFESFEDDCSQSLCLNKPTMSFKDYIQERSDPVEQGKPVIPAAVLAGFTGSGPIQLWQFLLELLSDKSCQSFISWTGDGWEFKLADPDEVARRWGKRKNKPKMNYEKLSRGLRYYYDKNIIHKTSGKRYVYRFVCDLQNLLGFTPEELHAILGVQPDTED
The following applies: protein: recombinant; tags: N-terminal GST; dsDNA, one strand shown. The method in brief:
as §1

The target in another experiment is T9, SPDEF (Homo sapiens, UniProt O95238 1-335).
T9 sequence: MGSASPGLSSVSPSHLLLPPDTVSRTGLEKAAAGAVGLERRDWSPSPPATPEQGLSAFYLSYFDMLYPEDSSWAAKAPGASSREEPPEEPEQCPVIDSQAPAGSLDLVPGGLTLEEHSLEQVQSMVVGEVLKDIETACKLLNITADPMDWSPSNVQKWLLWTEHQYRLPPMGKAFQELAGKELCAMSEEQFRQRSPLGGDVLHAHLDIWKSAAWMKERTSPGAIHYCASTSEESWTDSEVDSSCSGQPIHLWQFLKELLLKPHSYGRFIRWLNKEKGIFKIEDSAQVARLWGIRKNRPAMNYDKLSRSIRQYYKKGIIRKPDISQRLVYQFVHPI
To be noted: protein: recombinant; tags: N-terminal GST; dsDNA, one strand shown. Put shortly: as §1

For the next experiment, the target named is T10, ETV7 (Homo sapiens, UniProt Q9Y603 1-341).
T10 sequence: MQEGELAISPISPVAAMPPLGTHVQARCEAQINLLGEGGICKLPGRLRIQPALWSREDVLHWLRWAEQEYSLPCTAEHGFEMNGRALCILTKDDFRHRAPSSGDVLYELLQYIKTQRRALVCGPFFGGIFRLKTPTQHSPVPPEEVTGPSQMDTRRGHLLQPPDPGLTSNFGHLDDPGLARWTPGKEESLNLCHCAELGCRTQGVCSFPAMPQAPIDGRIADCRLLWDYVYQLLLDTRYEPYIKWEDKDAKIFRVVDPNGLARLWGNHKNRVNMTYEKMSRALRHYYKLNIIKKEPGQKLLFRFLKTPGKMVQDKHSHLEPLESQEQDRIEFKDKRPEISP
The following applies: protein: recombinant; tags: N-terminal GST; dsDNA, one strand shown. Put shortly: as §1

In a further experiment the target is T11, ELF5 (Homo sapiens, UniProt Q9UKW6-2 1-255).
T11 sequence: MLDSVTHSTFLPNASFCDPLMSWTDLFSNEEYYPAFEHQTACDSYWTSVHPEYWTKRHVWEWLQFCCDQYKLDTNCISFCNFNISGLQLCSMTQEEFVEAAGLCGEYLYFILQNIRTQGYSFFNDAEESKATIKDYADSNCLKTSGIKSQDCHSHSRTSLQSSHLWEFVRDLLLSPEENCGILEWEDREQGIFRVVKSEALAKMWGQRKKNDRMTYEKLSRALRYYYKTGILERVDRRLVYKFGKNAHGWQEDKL
To be noted: protein: recombinant; tags: N-terminal GST; dsDNA, one strand shown. Put shortly:
as §1

Another experiment has as its target T12, ETV3 (Homo sapiens, UniProt P41162-2 1-143).
T12 sequence: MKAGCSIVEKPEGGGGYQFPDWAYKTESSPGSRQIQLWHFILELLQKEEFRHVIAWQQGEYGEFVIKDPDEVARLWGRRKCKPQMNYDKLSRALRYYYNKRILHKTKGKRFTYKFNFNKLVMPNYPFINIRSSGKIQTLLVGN
To be noted: protein: recombinant; tags: N-terminal GST; dsDNA, one strand shown. Put shortly:
as §1

A further experiment has as its target ETV6 (Homo sapiens, UniProt P41212 1-452). To be noted: protein: recombinant; tags: N-terminal GST; dsDNA, one strand shown. The method in brief:
as §1

Chain of ETV6 (P41212 whole entry): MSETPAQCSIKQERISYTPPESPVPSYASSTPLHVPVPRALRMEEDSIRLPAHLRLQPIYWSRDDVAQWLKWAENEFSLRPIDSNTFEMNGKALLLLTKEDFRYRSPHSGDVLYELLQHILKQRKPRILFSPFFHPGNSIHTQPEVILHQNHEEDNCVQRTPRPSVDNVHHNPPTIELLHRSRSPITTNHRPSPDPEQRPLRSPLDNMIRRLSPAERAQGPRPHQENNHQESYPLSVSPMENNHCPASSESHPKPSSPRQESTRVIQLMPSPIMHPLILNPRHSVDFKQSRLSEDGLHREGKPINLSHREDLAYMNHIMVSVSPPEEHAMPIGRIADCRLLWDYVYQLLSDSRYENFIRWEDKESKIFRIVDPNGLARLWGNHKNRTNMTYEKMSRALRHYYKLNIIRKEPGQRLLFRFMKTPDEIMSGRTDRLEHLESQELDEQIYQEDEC
Chain of ELF4 (Q99607 whole entry): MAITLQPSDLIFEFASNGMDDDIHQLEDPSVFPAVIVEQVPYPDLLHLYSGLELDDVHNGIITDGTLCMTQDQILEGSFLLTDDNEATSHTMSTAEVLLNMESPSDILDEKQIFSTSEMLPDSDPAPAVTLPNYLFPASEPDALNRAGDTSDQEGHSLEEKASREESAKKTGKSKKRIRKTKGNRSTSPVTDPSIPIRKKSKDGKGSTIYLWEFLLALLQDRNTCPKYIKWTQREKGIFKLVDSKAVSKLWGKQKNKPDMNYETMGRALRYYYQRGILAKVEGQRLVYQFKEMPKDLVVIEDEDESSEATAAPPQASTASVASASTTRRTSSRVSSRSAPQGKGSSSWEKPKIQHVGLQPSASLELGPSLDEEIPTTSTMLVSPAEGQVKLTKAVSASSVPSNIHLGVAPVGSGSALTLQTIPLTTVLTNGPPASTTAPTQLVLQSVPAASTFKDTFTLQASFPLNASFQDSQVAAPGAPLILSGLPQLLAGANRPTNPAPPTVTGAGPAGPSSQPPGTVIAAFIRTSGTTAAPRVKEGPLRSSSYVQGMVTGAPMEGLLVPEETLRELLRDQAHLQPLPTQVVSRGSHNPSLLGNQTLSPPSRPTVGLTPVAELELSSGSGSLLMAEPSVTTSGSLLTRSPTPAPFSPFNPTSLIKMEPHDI
Chain of ETV5 (P41161 whole entry): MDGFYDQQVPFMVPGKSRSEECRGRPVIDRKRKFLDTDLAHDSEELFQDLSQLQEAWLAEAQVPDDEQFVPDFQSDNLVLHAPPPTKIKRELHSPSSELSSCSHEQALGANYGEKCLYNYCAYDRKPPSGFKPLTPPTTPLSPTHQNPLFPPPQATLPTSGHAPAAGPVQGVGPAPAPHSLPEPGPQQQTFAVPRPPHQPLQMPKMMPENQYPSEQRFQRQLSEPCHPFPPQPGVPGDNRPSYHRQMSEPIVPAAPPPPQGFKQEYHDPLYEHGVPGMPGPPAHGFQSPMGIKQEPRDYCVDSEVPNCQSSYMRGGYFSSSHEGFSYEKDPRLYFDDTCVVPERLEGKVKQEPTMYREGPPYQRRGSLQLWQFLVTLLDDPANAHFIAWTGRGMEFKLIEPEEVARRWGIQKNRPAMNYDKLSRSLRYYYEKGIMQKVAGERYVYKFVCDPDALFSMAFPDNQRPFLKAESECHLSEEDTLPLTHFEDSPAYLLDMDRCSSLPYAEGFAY
Chain of CRX (O43186 whole entry): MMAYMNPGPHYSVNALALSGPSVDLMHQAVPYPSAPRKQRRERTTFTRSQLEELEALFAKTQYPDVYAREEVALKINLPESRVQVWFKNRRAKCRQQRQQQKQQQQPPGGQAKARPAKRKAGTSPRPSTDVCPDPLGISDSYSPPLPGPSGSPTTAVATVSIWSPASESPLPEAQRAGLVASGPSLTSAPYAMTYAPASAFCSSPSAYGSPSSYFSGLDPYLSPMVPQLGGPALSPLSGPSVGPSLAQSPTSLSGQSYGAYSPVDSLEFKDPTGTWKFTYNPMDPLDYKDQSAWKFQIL

As to TATGTT, the binding signal is 1.17 fold enrichment (6-mer frequency, TF over GST control) with FEV; 1.15 fold enrichment (6-mer frequency, TF over GST control) with ETV5; 1.21 fold enrichment (6-mer frequency, TF over GST control) with HSF1; 1.06 fold enrichment (6-mer frequency, TF over GST control) in the experiment with SPIC; 1.2 fold enrichment (6-mer frequency, TF over GST control) in the experiment with ELF4; 1.29 fold enrichment (6-mer frequency, TF over GST control) with ELK4. Besides, the binding signal in the experiment with ETV2 is 1.08 fold enrichment (6-mer frequency, TF over GST control); with ELF3 it was 1.1 fold enrichment (6-mer frequency, TF over GST control); in the experiment with CRX it was 1.26 fold enrichment (6-mer frequency, TF over GST control); in the experiment with ETV1, 1.1 fold enrichment (6-mer frequency, TF over GST control); in the experiment with ERF, 1.17 fold enrichment (6-mer frequency, TF over GST control); with ETV3L, 1.2 fold enrichment (6-mer frequency, TF over GST control). The binding signal with ETS2 is 1.24 fold enrichment (6-mer frequency, TF over GST control); in the experiment with SPDEF, 1.18 fold enrichment (6-mer frequency, TF over GST control); in the experiment with ETV7 it was 1.33 fold enrichment (6-mer frequency, TF over GST control); with ELF5 it was 1.24 fold enrichment (6-mer frequency, TF over GST control); with ETV3, 1.26 fold enrichment (6-mer frequency, TF over GST control); in the experiment with ETV6, 1.08 fold enrichment (6-mer frequency, TF over GST control).

The values above are taken from publication PMC7862700, “An all-to-all approach to the identification of sequence-specific readers for epigenetic DNA modifications on cytosine”.
